Records with an inconclusive call do not appear. Calls of active or inactive are those of the source. Unless noted, the call rests on the fitted dose curve; in most records, active means well fitted curve in the direction sought with a large enough effect in the repeat runs; inconclusive means weak or mixed curves; inactive means no such curve, though single readings can be large; an effect the other way counts as inactive or inconclusive.
Columns and labels:
[1] = qHTS assay to identify small molecule agonists of H2AX (AID 1224845; active means well fitted activation curve with a large enough effect in the signal ratio in the repeat runs, not every such curve was filed as active; the % refers to the signal ratio)
Summary of the method: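 Phospho-H2AX Ser139 measured by HTRF (ex 320 nm; em 665 and 620 nm) after 24 hr antibody incubation. Compounds, 15 concentrations, 0.76% DMSO, were applied to CHO-K1 cells for 3hr at 37C before lysis.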

[2] = qHTS assay to identify small molecule agonists of the hypoxia (HIF-1) signaling pathway (AID 1224846; active means well fitted activation curve with a large enough effect in the signal ratio in the repeat runs, not every such curve was filed as active; the % refers to the signal ratio)
Summary of the method: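 In ME-180 cells bearing an HRE-bla construct, 17 h treatment with DMSO-dissolved compounds at 37C was followed by CCF4-AM loading to quantify reporter induction.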

[3] = qHTS assay to identify small molecule agonists of H2AX - cell viability counter screen (AID 1224847; calls by dose curve; further: top concentration of the series differs between compounds; nearly all actives have a fitted effect of over 30% in size)
Summary of the method: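 Cytotoxicity counter screen in wild-type CHO-K1 cells: a 3 hr compound treatment at 37C across 15 concentrations, followed by CellTiter-Glo luminescence to gauge viable cells.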

[4] = qHTS assay to identify small molecule antagonists of the estrogen related receptor (ERR) signaling pathway from Tox21 library (AID 1224848); further: nearly all actives have a fitted effect of over 50% in size
Summary of the method: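 ERR cell line, 2,000 cells/well. 6 h settle, then compound (DMSO) added; 18 h at 37 C; ONE-Glo luminescence after 30 min RT.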

[5] = qHTS assay to identify small molecule agonists of the estrogen related receptor (ERR) signaling pathway from Tox21 library (AID 1224849; calls by dose curve; further: nearly all actives have a fitted effect of over 15% in size); conditions: ERR reporter cell line, ONE-Glo luciferase, 18 h; at 92.4 µM (top of the series) unless noted
Summary of the method: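 Reporter cells (ERR, NTP source) treated with Tox21 10K compounds 18 h, 37 C. Readout: ONE-Glo luminescence, 30 min RT.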

[6] = qHTS RealTime-Glo MT Cell Viability Assay in HepG2 cells - 24 hour (AID 1224867); further: nearly all actives have a fitted effect of over 50% in size
Summary of the method: (§1)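 qHTS, HepG2, 600 cells/well, RealTime-Glo (NanoLuc + prosubstrate) added with cells; 5 h preincubation; DMSO compound addition; 37 C; luminescence at 0/8/16/24/32/40 h.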

[7] = qHTS RealTime-Glo MT Cell Viability Assay in HEK293 cells - 32 hour (AID 1224868); further: top concentration of the series differs between compounds; nearly all actives have a fitted effect of over 50% in size
Summary of the method: (§2)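 Assay medium contained NanoLuc luciferase plus cell-permeant prosubstrate, added with HEK293 cells at 600 cells/well. After 5 h at 37 C/5% CO2 compounds were added; plates stayed at 37 C for 40 h with serial luminescence reads.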

[8] = A CellTox Green Cytotoxicity Assay to monitor cytotoxicity in HEK293 cells - 0 hour (AID 1224869); further: nearly all actives have a fitted effect of over 50% in size
Summary of the method: (§3)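 Homogeneous no-lysis format: HEK293 cell suspension mixed with CellTox Green reagent, seeded, incubated 5 h at 37 C/5% CO2, then dosed by pintool with compound in DMSO.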

[9] = qHTS RealTime-Glo MT Cell Viability Assay in HepG2 cells - 40 hour (AID 1224870); further: nearly all actives have a fitted effect of over 50% in size
Summary of the method: (§4)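 Real-time viability: cells seeded at 600 per well together with NanoLuc and cell-permeant prosubstrate, compounds added after 5 h incubation. Luminescence tracked at 0, 8, 16, 24, 32 and 40 h of exposure.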

[10] = A CellTox Green Cytotoxicity Assay to monitor cytotoxicity in HEK293 cells - 40 hour (AID 1224871); further: nearly all actives have a fitted effect of over 45% in size
Summary of the method: as §3

[11] = qHTS RealTime-Glo MT Cell Viability Assay in HEK293 cells - 16 hour (AID 1224872)
Summary of the method: as §2

[12] = qHTS RealTime-Glo MT Cell Viability Assay in HepG2 cells - 8 hour (AID 1224873); further: nearly all actives have a fitted effect of over 55% in size
Summary of the method: as §4

[13] = qHTS RealTime-Glo MT Cell Viability Assay in HEK293 cells - 40 hour (AID 1224874); conditions: RealTime-Glo luminescence; max response: hits give low values; further: nearly all actives have a fitted effect of over 50% in size
Summary of the method: (§5)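 Measured as luminescence from the same continuously cultured HEK293 wells at successive time points (0, 8, 16, 24, 32, 40 h) after compound addition. Reagent present from seeding; dosing at 5 h; incubation 37 C.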

[14] = A CellTox Green Cytotoxicity Assay to monitor cytotoxicity in HepG2 cells - 16 hour (AID 1224876); further: nearly all actives have a fitted effect of over 45% in size
Summary of the method: (§6)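 Fluorescent DNA-binding dye, 600 HepG2 cells/well, 5 h preincubation then compound in DMSO; same plates read at 0–40 h, 37 C.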

[15] = qHTS RealTime-Glo MT Cell Viability Assay in HepG2 cells - 32 hour (AID 1224877); further: nearly all actives have a fitted effect of over 55% in size
Summary of the method: as §1

[16] = A CellTox Green Cytotoxicity Assay to monitor cytotoxicity in HepG2 cells - 24 hour (AID 1224878); further: nearly all actives have a fitted effect of over 45% in size
Summary of the method: as §6

[17] = A CellTox Green Cytotoxicity Assay to monitor cytotoxicity in HepG2 cells - 40 hour (AID 1224879); further: nearly all actives have a fitted effect of over 40% in size
Summary of the method: as §6

[18] = qHTS RealTime-Glo MT Cell Viability Assay in HEK293 cells - 0 hour (AID 1224880); further: top concentration of the series differs between compounds; nearly all actives have a fitted effect of over 45% in size
Summary of the method: as §5

[19] = A CellTox Green Cytotoxicity Assay to monitor cytotoxicity in HEK293 cells - 32 hour (AID 1224881); further: nearly all actives have a fitted effect of over 40% in size
Summary of the method: as §3

[20] = A CellTox Green Cytotoxicity Assay to monitor cytotoxicity in HEK293 cells - 24 hour (AID 1224875); further: nearly all actives have a fitted effect of over 45% in size
Summary of the method: as §3
On the % scale 0 is the no-effect control and ±100 the full control effect.

CC(C)(C)S
inactive: Potency [1] | outcome [2] | Potency [3] | Potency [4] | activity change, positive = activation [5] 4.53% | Potency [6] | Potency [7] | Potency [8] | Potency [9] | Potency [10] | Potency [11] | Potency [12] | max response [13] -0.0448% | Potency [14] | Potency [15] | Potency [16] | Potency [17] | Potency [18] | Potency [19]

CN=C(N)NC(=O)Nc1c(C)cccc1C
inactive: Potency [1] | outcome [2] | Potency [3] | Potency [4] | activity change, positive = activation [5] -0.434% [at 42.5 µM] | Potency [6] | Potency [7] | Potency [8] | Potency [9] | Potency [10] | Potency [11] | Potency [12] | max response [13] 5.93% | Potency [20] | Potency [14] | Potency [15] | Potency [16] | Potency [17] | Potency [18] | Potency [19]

[Cl][Nd]([Cl])[Cl]
inactive: Potency [1] | outcome [2] | Potency [3] | Potency [4] | activity change, positive = activation [5] -6.02% | Potency [6] | Potency [7] | Potency [8] | Potency [9] | Potency [10] | Potency [11] | Potency [12] | max response [13] 2.18% | Potency [20] | Potency [14] | Potency [15] | Potency [16] | Potency [17] | Potency [18] | Potency [19]

CC(=O)NNC(C)=O
inactive: Potency [1] | outcome [2] | Potency [3] | Potency [4] | activity change, positive = activation [5] 2.66% | Potency [6] | Potency [7] | Potency [8] | Potency [9] | Potency [12] | max response [13] 0.186% | Potency [20] | Potency [14] | Potency [16] | Potency [17] | Potency [18] | Potency [19]

COC1CCC=CO1 (stereo not drawn)
inactive: Potency [1] | outcome [2] | Potency [3] | Potency [4] | activity change, positive = activation [5] 5.99% | Potency [6] | Potency [7] | Potency [8] | Potency [9] | Potency [10] | Potency [11] | Potency [12] | max response [13] 9.69% | Potency [20] | Potency [14] | Potency [16] | Potency [17] | Potency [18] | Potency [19]

C=CC(=O)NC(C)C
inactive: Potency [1] | outcome [2] | Potency [3] | Potency [4] | activity change, positive = activation [5] 4.77% | Potency [6] | Potency [7] | Potency [8] | Potency [9] | Potency [10] | Potency [11] | Potency [12] | max response [13] 9.7% | Potency [20] | Potency [14] | Potency [15] | Potency [16] | Potency [17] | Potency [18] | Potency [19]

C=Cc1ccc(OC(C)=O)cc1
inactive: Potency [1] | outcome [2] | Potency [3] | Potency [4] | activity change, positive = activation [5] 12.7% | Potency [6] | Potency [7] | Potency [8] | Potency [9] | Potency [11] | Potency [12] | max response [13] 18.3% | Potency [14] | Potency [15] | Potency [16] | Potency [17] | Potency [18] | Potency [19]

O=C(O)CCS
inactive: Potency [1] | outcome [2] | Potency [3] | Potency [4] | activity change, positive = activation [5] 4.53% | Potency [6] | Potency [7] | Potency [8] | Potency [9] | Potency [10] | Potency [11] | Potency [12] | max response [13] 7.66% | Potency [14] | Potency [15] | Potency [17] | Potency [18] | Potency [19]

COc1ccc(C2C(=O)c3ccccc3C2=O)cc1
inactive: Potency [1] | outcome [2] | Potency [3] | Potency [4] | activity change, positive = activation [5] 13.1% [at 42.5 µM] | Potency [6] | Potency [7] | Potency [8] | Potency [9] | Potency [11] | Potency [12] | max response [13] 4.61% | Potency [20] | Potency [14] | Potency [15] | Potency [17] | Potency [18] | Potency [19]

CCCCCCCCCCCCCC(=O)OCC(O)CO (stereo not drawn)
inactive: Potency [1] | outcome [2] | Potency [3] | Potency [4] | activity change, positive = activation [5] 1.85% | Potency [6] | Potency [7] | Potency [8] | Potency [9] | Potency [10] | Potency [11] | Potency [12] | max response [13] -0.733% | Potency [14] | Potency [15] | Potency [16] | Potency [17] | Potency [18]

CCOC(=O)c1ccc(NC(=O)CN2CCCCC2)cc1
inactive: Potency [1] | outcome [2] | Potency [3] | Potency [4] | activity change, positive = activation [5] 5.71% [at 42.5 µM] | Potency [6] | Potency [7] | Potency [8] | Potency [9] | Potency [10] | Potency [12] | max response [13] -19.4% | Potency [14] | Potency [15] | Potency [17] | Potency [18] | Potency [19]

CC1C(C)(C)C2=C(C(=O)CCC2)C1(C)C (stereo not drawn)
inactive: Potency [1] | outcome [2] | Potency [3] | Potency [4] | activity change, positive = activation [5] -0.756% | Potency [6] | Potency [7] | Potency [8] | Potency [9] | Potency [10] | Potency [12] | max response [13] -12.9% | Potency [20] | Potency [15] | Potency [18]

CC(C)COC(=O)COc1cc(Cl)c(Cl)cc1Cl
inactive: Potency [1] | outcome [2] | Potency [3] | Potency [4] | activity change, positive = activation [5] -0.133% | Potency [6] | Potency [7] | Potency [8] | Potency [9] | Potency [10] | Potency [11] | Potency [12] | max response [13] -15.9% | Potency [14] | Potency [15] | Potency [16] | Potency [17] | Potency [18] | Potency [19]

Cc1c[nH]c2ccccc12
inactive: Potency [1] | outcome [2] | Potency [3] | Potency [4] | activity change, positive = activation [5] 0.349% [at 42.5 µM] | Potency [6] | Potency [7] | Potency [8] | Potency [9] | Potency [10] | Potency [11] | Potency [12] | max response [13] 17.2% | Potency [20] | Potency [14] | Potency [15] | Potency [16] | Potency [17] | Potency [18] | Potency [19]

Source: PubChem BioAssay (Tox21)
